Experimental data: PubChem BioAssay (NCATS)
Results filed as inconclusive are left out. Active and inactive are the calls of the source. Calls follow the shape of the dose curve; as a rule, active = well fitted curve in the direction sought with a large enough effect; inconclusive = small, poorly fitted or top-dose-only effect, or another doubt; inactive = no such curve, though single readings can be large; an effect the other way counts as inactive or inconclusive.

Key:
[1] = BET inhibitor-based combinations targeting novel dependencies in MECOM-rearranged (r) AML: SET-2 cell line (AID 2202231); settings: SET-2 AML cells viability, CellTiter-Glo luminescence, 48 h; viability: active compounds read low, concentration not given here; also: nearly all actives have a fitted effect of over 35% in size;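 as to viability: plate controls were DMSO treated cells for no effect and wells without cells for full effect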
Procedure, shortened: (§1)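 A 48 hr incubation preceded viability reading by CellTiter-Glo, with 15 min room-temperature development. Dose series had 11 points; normalization used DMSO and empty wells; AUC was computed and mean-centered per line as Z-AUC.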

[2] = BET inhibitor-based combinations targeting novel dependencies in MECOM-rearranged (r) AML: OCI-AML3 cell line (AID 2202232); settings: Potency: OCI-AML3 viability; also: nearly all actives have a fitted effect of over 35% in size;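 as to viability (% of control): series mostly up to about 46 µM; plate controls were DMSO vehicle wells for no effect and wells without cells for full effect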
Procedure, shortened: as §1

[3] = BET inhibitor-based combinations targeting novel dependencies in MECOM-rearranged (r) AML: MV-4-11 cell line (AID 2202233); also: nearly all actives have a fitted effect of over 45% in size;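 as to viability, % of control: plate controls were DMSO for no effect and blank wells for full effect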
Procedure, shortened: (§2)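 Each compound is tested in an 11-point concentration series against 500 seeded cells/well for 48 hr. The luminescent viability signal is normalized to DMSO and blank wells, then reduced to AUC and a cell-line-centred Z-AUC.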

[4] = BET inhibitor-based combinations targeting novel dependencies in MECOM-rearranged (r) AML: HNT-34 cell line (AID 2202234); also: nearly all actives have a fitted effect of over 35% in size;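 as to viability (% of control): plate controls were vehicle wells for no effect and cell-free wells for full effect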
Procedure, shortened: as §2

[5] = BET inhibitor-based combinations targeting novel dependencies in MECOM-rearranged (r) AML: UCSD-AML1 cell line (AID 2202235); also: nearly all actives have a fitted effect of over 40% in size;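 as to viability (% of control): series mostly up to about 46 µM; plate controls were DMSO vehicle wells for no effect and blank wells for full effect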
Procedure, shortened: as §2

[6] = BET inhibitor-based combinations targeting novel dependencies in MECOM-rearranged (r) AML: AML-191 cell line (AID 2202236; also: nearly all actives have a fitted effect of over 35% in size;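 as to viability (% of control): plate controls were vehicle wells for no effect and wells without cells for full effect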)
Procedure, shortened: as §1

[7] = BET inhibitor-based combinations targeting novel dependencies in MECOM-rearranged (r) AML: AML-194 cell line (AID 2202237; also: nearly all actives have a fitted effect of over 40% in size;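 as to viability (% of control): plate controls were vehicle wells for no effect and wells without cells for full effect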)
Procedure, shortened: as §1
Potency is read from the fitted curve at half-maximal effect.

C[C@@H]1[C@H](O)[C@@H](C)/C=C/C=C/C=C/C=C/C=C/C=C/C=C/[C@H](O[C@@H]2O[C@H](C)[C@@H](O)[C@H](N)[C@@H]2O)C[C@@H]2O[C@](O)(C[C@@H](O)C[C@@H](O)[C@H](O)CC[C@@H](O)C[C@@H](O)CC(=O)O[C@H]1C)C[C@H](O)[C@H]2C(=O)O
inactive: viability [1] 112% | Potency [2] | Potency [4] | Potency [5] | Potency [6] | Potency [7]
active: Potency [3] 23.5 µM

CC(=NNC(=O)c1cccc(S(=O)(=O)N2CCOCC2)c1)c1cc(Cl)ccc1O
active: Potency [1] 6.61 µM | Potency [2] 5.25 µM | Potency [3] 7.42 µM | Potency [4] 2.63 µM | Potency [5] 5.25 µM | Potency [6] 2.09 µM | Potency [7] 4.68 µM

O=C(O)CNC(=O)c1nc(Cl)c2ccccc2c1O
inactive: viability [1] 122% | Potency [2] | Potency [3] | Potency [4] | Potency [6] | Potency [7]

CC[C@@]1(O)C(=O)OCc2c1cc1n(c2=O)Cc2c-1nc1cc(F)c(C)c3c1c2[C@@H](N)CC3
active: Potency [1] 0.0037 µM | Potency [2] 0.0053 µM | Potency [3] 0.0042 µM | Potency [4] 0.003 µM | Potency [6] 0.0083 µM | Potency [7] 0.0037 µM

Cc1cc(O[C@@H](CCC(F)(F)F)c2ccc(C(=O)NCCC(=O)O)cc2)cc(C)c1-c1ccc(C(C)(C)C)cc1
active: Potency [1] 20.9 µM | Potency [2] 20.9 µM | Potency [3] 18.6 µM | Potency [4] 20.9 µM | Potency [6] 16.6 µM | Potency [7] 26.3 µM

C[C@H]1C[C@H]2[C@@H]3CCC4=CC(=O)C=C[C@]4(C)[C@H]3C(=O)C[C@]2(C)[C@@]1(O)C(=O)CO
inactive: viability [1] 116% | Potency [2] | Potency [3] | Potency [4] | Potency [6] | Potency [7]

O=C(/C=C/c1ccc(/C=C/C(=O)Nc2ccc(C3=NCCN3)cc2)cc1)Nc1ccc(C2=NCCN2)cc1
inactive: viability [1] 113% | viability (% of control) [2] 117% [at 5.12 µM] | viability, % of control [3] 112% [at 5.12 µM] | viability (% of control) [4] 109% [at 5.12 µM] | viability (% of control) [6] 109% [at 5.12 µM] | viability (% of control) [7] 108% [at 5.12 µM]

O=S(=O)(Nc1ccc(-c2cccnc2)c2cccnc12)c1cccc(C(F)(F)F)c1
active: Potency [1] 10.5 µM | Potency [2] 7.42 µM | Potency [3] 7.42 µM | Potency [4] 4.17 µM | Potency [6] 5.9 µM | Potency [7] 7.42 µM

C[C@@H]1C[C@H](N)C[C@H](c2ccncc2NC(=O)c2ccc(F)c(-c3c(F)cccc3F)n2)C1
active: Potency [1] 18.6 µM | Potency [2] 16.6 µM | Potency [3] 5.25 µM | Potency [4] 5.25 µM | Potency [6] 10.5 µM | Potency [7] 5.9 µM

O=C(NO)c1cnc(N2C[C@H]3C[C@@H]2CN3c2cc(C(F)(F)F)ccn2)nc1
active: Potency [1] 2.35 µM | Potency [2] 3.72 µM | Potency [3] 2.09 µM | Potency [4] 3.72 µM | Potency [6] 4.17 µM | Potency [7] 4.17 µM

NC(=O)C1=C(O)[C@@]2(O)C(=O)C3=C(O)c4c(O)cccc4C[C@H]3C[C@H]2CC1=O
active: Potency [1] 4.68 µM | Potency [2] 3.72 µM | Potency [3] 9.34 µM | Potency [4] 8.33 µM | Potency [6] 7.42 µM | Potency [7] 10.5 µM

COc1cc(C)[nH]c(=O)c1CN1CCc2c(Cl)cc([C@H](OC)C3COC3)c(Cl)c2C1=O
inactive: viability [1] 112% | Potency [2] | Potency [3] | Potency [4] | Potency [6] | Potency [7]

COc1cc(C(=O)O)ccc1NC(=O)[C@@H]1N[C@@H](CC(C)(C)C)[C@](C#N)(c2ccc(Cl)cc2F)[C@H]1c1cccc(Cl)c1F
active: Potency [2] 2.09 µM | Potency [3] 0.132 µM | Potency [4] 0.132 µM | Potency [6] 0.742 µM | Potency [7] 0.833 µM
inactive: viability [1] 112%

CN[C@@H]1[C@@H](O)[C@@H](O[C@@H]2[C@@H](O)[C@H](O[C@H]3O[C@H](CN)[C@@H](O)[C@H](O)[C@H]3O)[C@@H](N)C[C@H]2NC(=O)C(O)CN)OC[C@]1(C)O (some centres undefined)
inactive: viability [1] 116% | Potency [2] | Potency [3] | Potency [4] | Potency [6]

COc1cc(N2CCN(C)CC2)ccc1Nc1ncc2c(n1)N(C)c1ccccc1C(=O)N2C
active: Potency [1] 16.6 µM | Potency [2] 2.35 µM | Potency [3] 1.32 µM | Potency [4] 16.6 µM | Potency [6] 18.6 µM

OC[C@H]1O[C@@H](S[C@@H]2O[C@H](CO)[C@H](O)[C@H](n3cc(-c4cccc(F)c4)nn3)[C@H]2O)[C@H](O)[C@@H](n2cc(-c3cccc(F)c3)nn2)[C@H]1O
inactive: viability [1] 115% | Potency [2] | Potency [3] | Potency [4] | Potency [6] | Potency [7]

C/C(=N\NC(=O)c1cccc(S(=O)(=O)N2CCOCC2)c1)c1cc(Cl)ccc1O
active: Potency [1] 6.61 µM | Potency [2] 1.86 µM | Potency [3] 5.9 µM | Potency [4] 2.95 µM | Potency [6] 2.09 µM | Potency [7] 4.17 µM

CC(C)(S)[C@@H](N)C(=O)O
inactive: viability [1] 116% | viability (% of control) [2] 118% [at 5.12 µM] | viability, % of control [3] 125% [at 5.12 µM] | viability (% of control) [4] 108% [at 5.12 µM] | viability (% of control) [6] 111% [at 5.12 µM] | viability (% of control) [7] 114% [at 5.12 µM]

COCc1c(-c2ccc(NC(=O)Nc3cc(C(F)(F)F)ccc3F)c(F)c2)c2c(N)ncnn2c1CN1CCOCC1
active: Potency [1] 6.61 µM | Potency [2] 10.5 µM | Potency [3] 0.0263 µM | Potency [4] 2.35 µM | Potency [6] 5.9 µM | Potency [7] 5.9 µM
